Consider 91 compounds from PubChem BioAssay AID463212 (Sanford-Burnham Center for Chemical Genomics, 2010).

In general, inhibition refers to the drop in the measured response relative to a control, in per cent.

SMILES strings stand for the structures. Hit rate of the full screen: of about 330,000 compounds, about 4,400 (1.3%) were called active. The sample holds actives, similar compounds and a random draw of the others, so the mix is not that of the screen. Unmarked numbers belong to inactive results.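 How the source made its calls: active means growth inhibition of the mutant yeast at or above 50%; inactive means the rest.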

This experiment is described as follows: growth inhibitors of tim23-1 mutant yeast, primary screen, luminescence, uHTS (AID 463212).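 Further: temperature-sensitive mutant grown at 25 °C; plate controls were DMSO-treated mutant yeast for no effect and medium wells lacking yeast for full effect.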 Particulars: S. cerevisiae tim23-1 growth, BacTiter-Glo luminescence, 24 h; at 20 µM; hits give high values.
Turning to `Cc1ccc(NC(=O)CSc2cccc3cccnc23)c(C)c1`, the inhibition was 19.5%.
The same measure for `CCOC(=O)c1cc2cc(-c3c(C(=O)OCC)oc4cc(O)cc(O)c4c3=O)ccc2o1`: 14.3%; for `CC(C)(C)NC(=O)CN1CCC(NC(=O)C23CC4CC(CC(C4)C2)C3)CC1`: 18%; for `O=C(NC1CCCC1)C(c1ccc(Cl)cc1)N(C(=O)c1csnn1)C1CC1` (stereo unspecified): 11.6%.
The same measure for `CCC(C)(C)n1nnnc1CN1CCN(c2nc3ccc(C)cc3cc2C#N)CC1`: 40.5%; for `O=C(Nc1ccccc1)/C(=C\c1ccco1)NC(=O)c1ccco1`: 17%; for `CCCCCNC(=O)C1c2ccccc2Oc2ccccc21`: 18.6%.
Next, `O=C(N/N=C\c1cccc(Br)c1)c1ccccc1-n1cccc1`: 53.7% (active).
Regarding `O=C(NC1CCCCCC1)C1CCN(C(=O)c2ccc(Cl)cc2)CC1`, the inhibition is 15.7%.
In the case of `CCCc1[nH]nc2c1C(c1ccc(OC(=O)c3ccco3)cc1)C(C#N)=C(N)O2` (stereo unspecified), the inhibition is -11.4%.
The same measure for `COc1ccccc1CN1CC(C(=O)NCCc2cn[nH]c2)CCC1=O` (stereo unspecified): 11.8%; for `COc1ccc2c(c1)C(=C(C#N)C#N)C(=O)N2CCc1ccccc1`: 70.8% (active); for `Cn1c(Nc2ccccc2)cc(=O)n(C)c1=O`: 6.86%.
The same measure for `CCN(CC(=O)Nc1ccc(OC)cc1)C(=O)CSCc1ccc(C)cc1`: 25%; for `N/C(=N\OC(=O)CCc1ccccc1)c1ccc(Cl)cc1`: 73.6% (active); for `COc1ccc2nc3n(c(=O)c2c1)-c1cc(C)ccc1C(=O)NC3Cc1ccc(O)cc1` (stereo unspecified): -6.13%.
Next, `C#CCNC(=O)[C@H](Cc1ccc(C(=O)c2ccccc2)cc1)NC(=O)OC(C)(C)C`: 5.1%; `COc1cc(NS(=O)(=O)c2ccc3ccccc3c2)c2ncccc2c1`: 26.4%.
With `CN(C)C(=O)c1cc(Br)ccc1Cl`, the inhibition is -8.05%.
The same measure for `O=C1CSC(=S)N1c1ccc(O)cc1`: 11.4%; for `O=C1CC(Sc2ncn[nH]2)C(=O)N1c1ccccc1` (stereo unspecified): 51% (active); for `CCOc1cc2[nH]c(=S)n(CCN3CCCCC3C)c(=O)c2cc1OCC` (stereo unspecified): 14.8%.
The same measure for `Cc1cccc(N(C)C(=O)c2cc(S(=O)(=O)N3CCCCC3)c[nH]2)c1`: 23.4%; for `O=C(N[C@H]1C/C=C\C(c2cccc(F)c2)N(Cc2ccccc2)C(=O)C1)OCC1c2ccccc2-c2ccccc21` (stereo partly specified): 59.7% (active).
Next, `COc1cccc(NC(=O)CN(C)C(=O)CSCc2nc3scc(-c4cccs4)c3c(=O)[nH]2)c1`: 4.94%.
Regarding `Cc1c(NC(=O)c2cc(-c3ccc(Cl)s3)nc3ccccc23)c(=O)n(-c2ccccc2)n1C`, the inhibition was 25.7%.
Next, `CCc1nnc(NS(=O)(=O)c2ccc(NC(=O)c3cccc(OC(F)(F)C(F)F)c3)cc2)s1`: -1.08%.
The same measure for `COc1ccccc1-c1n[nH]c2c1[C@H](C)CC[C@H]2C(C)C`: 53% (active); for `N#CC(Cc1cc2ccccc2n1S(=O)(=O)c1ccccc1)OCc1ccccc1` (stereo unspecified): 30.3%.
The same measure for `Cc1cccc(NC(=S)NC23CN4CN(CN(C4)C2)C3)c1`: 1.34%; for `c1ccc2c(NCC3CCCO3)nc(-c3ccncc3)nc2c1` (stereo unspecified): 13.1%.
Take `Cc1ccc(NS(=O)(=O)c2cn(C)c(=O)n(C)c2=O)c(C)c1`: the inhibition is 11%.
On to `Cc1cc(C(=O)COC(=O)C2CC2)c(C)n1-c1ccc(F)cc1`, for which the inhibition was 35.7%.
Next, `CCc1ccccc1NC1c2ccccc2C(=O)N1c1cccnc1` (stereo unspecified): -9.01%; `COCCNC(=O)/C(C#N)=C/c1cccc(OCc2ccccc2)c1`: 68.2% (active); `CCOC(=O)C1=C(CSc2nccn2C)NC(=O)NC1c1ccc(OC)cc1` (stereo unspecified): 7.63%.
Regarding `Cc1c(NC(=O)CCC2CCCCC2)cc(C(=O)N2CCOCC2)cc1[N+](=O)[O-]`, the inhibition is 7.43%.
The same measure for `Cc1cc(C)c(S(=O)(=O)c2ccccc2)c(OC(=O)c2c(F)cccc2Cl)n1`: 64.7% (active); for `CC[C@]1(C(=O)OC)[C@H]2C(=O)N(Cc3ccccc3)C(=O)[C@H]2[C@H]2CN=C(SCc3ccc(C#N)cc3)N21`: 46.4%.
The same measure for `O=C1CCC[C@@H]2CC(N3CCCCC3)C[C@@H]3CCN1[C@H]23` (stereo partly specified): 29.3%.
Next, `O=C(N/N=C/c1cccc(OCc2ccccc2)c1)c1ccc(Br)o1`: 47.5%.
For `Cc1cc(=O)cc(C)n1-c1ccc(Cl)c(Cl)c1`, the inhibition was 1.14%.
Next, `Cc1cc(OC(=O)c2c(Cl)cccc2Cl)nc(C)n1`: 23.1%.
Next, `CC/C(O)=C1\C(=O)CC(C)(C)CC1=NCCc1nc2ccccc2[nH]1`: -7.57%; `CCOc1ccccc1NC(=O)Cn1nnc(C(=O)NCc2cccs2)c1N`: 0.467%; `Clc1ccc(Nc2nc(-c3cccs3)cs2)nc1`: 70.7% (active).
The same measure for `CCC(C)n1c(-c2cc(OC)c(OC)c(OC)c2)nc2nc3ccccc3nc21` (stereo unspecified): 19.1%; for `O=C(COC(=O)c1cc[n+]([O-])cc1)Nc1ccc(Cl)c(C(F)(F)F)c1`: 5.05%; for `COc1ccc2ccccc2c1CNc1nnnn1C`: -0.932%.
Regarding `O=C(O)CN(Cc1ccco1)S(=O)(=O)c1ccc(F)cc1`, the inhibition is -1.65%.
On to `Cc1ccccc1NC(=S)NNC(=O)c1cccc(Br)c1`, for which the inhibition is 14.7%.
Next, `CC(=O)Nc1ccc(S(=O)(=O)NC2(C(F)(F)F)C(=O)NC(C)=C2C#N)cc1` (stereo unspecified): 10.8%; `CCC1=NN(C(=O)Cc2ccc([N+](=O)[O-])cc2)C(O)(c2ccc(Br)cc2)C1` (stereo unspecified): 50% (active).
On to `Cc1cc(NC(=O)CSCc2nc(-c3cccc(Cl)c3)oc2C)no1`, for which the inhibition was 1.1%.
The same measure for `Cc1ccc2c(N)c(C(=O)c3ccccc3)sc2n1`: 48.6%; for `CC1(C)C=Cc2c(ccc3c2OC[C@@H](c2ccc(O)cc2O)C3)O1`: 81.8% (active); for `CCc1[nH]nc(C(=O)N2CCCC(CNS(=O)(=O)c3cccs3)C2)c1C` (stereo unspecified): 0.752%.
Next, `CCN(CC)C(=O)c1nc[nH]c1C(=O)N(C)Cc1ccccc1`: 8.93%; `Cc1ccc(CNC(=O)c2cccnc2Cl)cc1`: -14.6%.
`O=C(COC(=O)c1ccc(Cl)nc1)NCc1ccc2c(c1)OCO2`: the inhibition was 6.05%.
Next, `COc1ccc(N(Cc2cc3ccc(C)cc3[nH]c2=O)S(=O)(=O)c2ccccc2)cc1`: 48.9%.
The same measure for `O=C(Cc1ccccc1)NCC1OCCc2ccccc21` (stereo unspecified): 4.02%.
The same measure for `CC1CCCC(C)N1C(=O)CN1CCN(c2nc(-c3ccc(F)cc3)cs2)CC1` (stereo unspecified): 52.8% (active).
`CCn1c(=O)c(C(=O)NCc2ccc3c(c2)OCO3)c(O)c2ccccc21`: the inhibition was 28.6%.
Next, `COC(=O)c1c(NC(=O)CSc2nncs2)sc2c1CCCCC2`: 52.6% (active); `Cc1ccc2nc(/C(C#N)=C\c3ccc(OC(=O)c4cccs4)cc3)[nH]c2c1`: -4.69%.
Turning to `CCCCNC(=O)CCn1nc(-c2ccc(Cl)cc2)ccc1=O`, the inhibition is 18%.
The same measure for `CC(C)NC(=O)NNc1c(Cl)cncc1Cl`: 2.69%; for `Cc1ccc(Cl)c(OCC(=O)N2CCc3ccccc3C2)c1`: 35.1%.
The same measure for `Cc1nn(CC(=O)Nc2nc3ccccc3s2)c(C)c1[N+](=O)[O-]`: 69.8% (active); for `COc1ccc(CCNC(=O)c2cnc(Cl)c(Cl)c2)cc1`: 1.06%; for `COc1ccc(C2/C(=C(/O)c3ccccc3)C(=O)C(=O)N2C)c(OC)c1` (stereo unspecified): 12%.
The same measure for `COc1ccc(C(=O)NCC(=O)N/N=C/c2ccc([N+](=O)[O-])o2)cc1OC`: 87.3% (active); for `CN1CCN(C(CNS(=O)(=O)c2cccs2)c2cccnc2)CC1` (stereo unspecified): 7.24%.
With `Cc1c(C(=O)N2CCCc3ccccc32)oc2ccccc12`, the inhibition is 23.8%.
Consider `COc1cccc2c1CCC(NC(C)=O)C2=O` (stereo unspecified), for which the inhibition was 0.522%.
The same measure for `Cc1cc(C)nc(NC2=NCC(=O)N2c2ccc(Cl)cc2)n1`: -5.7%.
Next, `Cc1c([N+](=O)[O-])c(N)nn1C`: -8.73%.
Next, `O=C(CNC(=O)OCc1ccccc1)Oc1cc2oc(=O)cc(-c3ccccc3)c2cc1Cl`: 54.3% (active); `CCCc1cc(=O)[nH]c(SCC(=O)OCc2ccccc2)n1`: 6.03%; `Cc1cc(Cl)ccc1C(=O)C1CCCN(C(=O)c2nonc2C)C1` (stereo unspecified): 41.7%.
Regarding `O=C(NC(=S)NC1CCCCC1)c1ccc(Cl)cc1`, the inhibition was 67.3% (active).
Next, `O=C(O)c1cc(S(=O)(=O)N2CCCCCC2)c(Cl)cc1Cl`: 8.13%; `CCCc1nnc(SCC(=O)N2C(C)CCCC2C)n1CC` (stereo unspecified): 1.57%.
Next, `Cn1cccc1C(=O)OCC(=O)c1ccc(Br)s1`: 15.9%; `CC(=O)Nc1ccc(Nc2cc(C)nc(Nc3ccc(NC(C)=O)cc3)n2)cc1`: 8.84%.
Regarding `NC(=O)c1ccsc1NC(=O)c1ccco1`, the inhibition was 6.25%.
Next, `CCn1c(SCC(=O)Nc2cc(C)ccc2C)nnc1-c1cnccn1`: 5.06%; `Cc1ccoc1C(=O)Nc1cccc(Oc2ccccc2)c1`: 77.9% (active).
The same measure for `Cc1ccc2c(c1)C1C[N+](C)(CC(=O)c3ccccc3)CCC1N2C(=O)c1ccccc1Cl` (stereo unspecified): -4.6%; for `COc1ccc(-c2cc3ncccc3cn2)cc1`: 9.46%.
